From PubChem BioAssay AID687001 (Broad Institute, 2013)
Measured potencies and affinities stand elsewhere. The source made the active and inactive calls.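 Rule for the calls: active = signal-lowering compounds whose fitted half-maximal concentration is at or below twice the top tested dose in every run; inconclusive = runs disagree, flat 30 to 70% inhibition, or poor curve fit; inactive = the rest.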

target: Protein S100-A4 (Homo sapiens) (UniProt P26447); assay: S100A4-myosin IIA binding inhibitor potency, dose response, biochemical, fluorescence polarization, cherry-picked hits (AID 687001); settings: FP, S100A4/TAMRA-myosin IIA peptide binding; series mostly up to 11 µM; activity change, negative = inhibition: at the top concentration;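 note: 0% = DMSO neutral control wells and -100% = TFP positive control wells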
Sequence (P26447 whole entry, looked up): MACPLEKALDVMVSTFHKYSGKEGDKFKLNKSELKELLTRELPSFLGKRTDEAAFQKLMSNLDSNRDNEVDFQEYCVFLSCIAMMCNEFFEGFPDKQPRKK

Activity change, negative = inhibition, inactive:
CC(=O)c1c(C)[nH]c(C(=O)OCc2csc(CC(=O)Nc3ccccc3C)n2)c1C 8.31%, C[C@@H]1CCCCO[C@@H](CN(C)S(=O)(=O)c2cn(C)cn2)[C@H](C)CN([C@@H](C)CO)C(=O)c2cc(NC(=O)C3CCCCC3)ccc2O1 0.768%, CCNC(=O)[C@@H]1[C@@H](CO)[C@@H]2Cn3c(ccc(-c4ccccc4)c3=O)[C@@H]2N1CC -3.86%, CNc1nc(-c2ccc(S(=O)(=O)N3CCCCC3)cc2)cs1 -4.15%, CCOC(=O)[C@]12CCCC=C1N(Cc1ccccc1)C(=O)[C@H](CC(=O)NCCCN1CCCC1=O)C2 0.767%, CCOc1ccc(NC(=O)CSc2nccn(-c3ccc4c(c3)OCCO4)c2=O)cc1 9.51%, Cc1ccc(S(=O)(=O)N(C)C[C@@H]2OCCCC[C@@H](C)Oc3ccc(NS(C)(=O)=O)cc3C(=O)N([C@@H](C)CO)C[C@@H]2C)cc1 0.697%, O=C(NCc1ccccc1)c1cc(C2CCCCN2S(=O)(=O)c2ccccc2)on1 (centres undefined) -4.47%, O=C(Nc1ccc2c(c1)CN(Cc1ccco1)CC2)C1CCCO1 (centres undefined) 8.73%
